Measured values as given in PubChem BioAssay AID2620 (National Center for Advancing Translational Sciences (NCATS), 2010).
Inconclusive results are not listed. The source made the active and inactive calls. Calls follow the shape of the dose curve; as a rule, active = well fitted curve in the direction sought with a large enough effect; inconclusive = small, poorly fitted or top-dose-only effect, or another doubt; inactive = no such curve, though single readings can be large or run the other way.

molecular target: Pyruvate kinase PKM (Homo sapiens) (UniProt P14618); test: Secondary LDH Assay for Activators of Human Pyruvate Kinase M1 Isoform: for Probe SAR; settings: purified hPK-M1, LDH-coupled NADH fluorescence kinetic; series mostly up to 58.2 µM; activity change, negative = inhibition: at the top concentration; also: % of control where 0% means no effect
Excerpt: NIH Chemical Genomics Center [NCGC]
Matthew G. Vander Heiden, M.D., Ph.D. [Harvard Medical School, 77 Avenue Louis Pasteur, Boston, MA 02115]
Human pyruvate kinase […] (hPK-M1)enzyme was supplied as a highly purified (>95% pure) preparation from Harvard Medical School and a secondary assay was used to evaluate compounds. This assay couples the formation of pyruvate from […] using lactate dehydrogenase (LDH) and NADH. The depletion of NADH is followed in a fluorescent-based kinetic assay that follows the formation of pyruvate to lactate, as catalyzed LDH. Pyruvate kinase substrates, PEP and ADP, were present in the assay at 0.1 mM and 4 mM respectively. In this kinetic assay initial rates were determined by following the fluorescence of NADH depletion.
NCGC Assay Protocol Summary:
Three uL of substrate mix (final concentration, 50 mM Tris-Cl pH 8.0, 200 mM KCl, 15 mM MgCl2, 0.1 mM PEP, 4.0 mM ADP, and 0.2 mM NADH) was dispensed into black-solid 1536 well plates. 23 nL of compounds were delivered by a pin tool and 1 uL of enzyme mix (final concentrations, 10 nM hPK-M1 and 1 uM of LDH) was added. Plates were immediately placed in ViewLux (Perkin Elmer) and NADH fluorescence was determined at 30 second exposure intervals for between 3 and 6 minutes. Data were normalized to the uninhibited controls.

Sequence of Pyruvate kinase PKM (Homo sapiens) (P14618 whole entry, looked up, canonical isoform): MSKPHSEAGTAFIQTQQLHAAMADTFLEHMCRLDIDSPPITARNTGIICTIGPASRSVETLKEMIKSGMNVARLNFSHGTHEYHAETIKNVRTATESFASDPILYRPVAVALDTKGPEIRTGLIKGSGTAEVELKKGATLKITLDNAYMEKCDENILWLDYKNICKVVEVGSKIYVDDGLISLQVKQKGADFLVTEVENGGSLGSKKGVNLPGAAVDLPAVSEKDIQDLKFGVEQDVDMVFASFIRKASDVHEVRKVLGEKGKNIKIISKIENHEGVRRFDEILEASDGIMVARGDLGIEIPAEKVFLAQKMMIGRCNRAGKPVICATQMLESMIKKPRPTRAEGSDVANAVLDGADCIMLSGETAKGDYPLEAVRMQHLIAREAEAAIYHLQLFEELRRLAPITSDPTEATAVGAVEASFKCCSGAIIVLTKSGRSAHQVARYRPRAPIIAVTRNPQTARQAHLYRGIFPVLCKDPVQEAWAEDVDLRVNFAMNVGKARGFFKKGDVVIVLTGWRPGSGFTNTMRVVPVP

Activity change, negative = inhibition, inactive:
O=C1c2ccccc2C(=O)N1c1cccnc1 0.813%, COc1cccc(OC2=NS(=O)(=O)c3ccccc32)c1 7.2%, O=C1CCc2cc(S(=O)(=O)Nc3ccc4ncccc4c3)ccc2N1 -3.94%, Cc1c(Cl)cccc1NS(=O)(=O)c1cc2c(cc1F)NC(=O)CC2 4.48%, COc1cc(N2C(=O)c3ccccc3C2=O)c2ncccc2c1 -1.32%, Cc1ccc(NS(=O)(=O)c2ccc(-c3ccccc3)cc2)cc1C 1.51%, Cc1cccc(NS(=O)(=O)c2ccc3c(c2)CCC(=O)N3)c1 5.91%, Cc1ccc(NS(=O)(=O)c2ccc3c(c2)CCO3)cc1C 10.2%, CNc1cccc(S(=O)(=O)N2CCN(S(=O)(=O)c3ccc4c(c3)OCCO4)CC2)c1 -4.54%, CN(C)c1cccc(S(=O)(=O)N2CCN(S(=O)(=O)c3ccc4c(c3)OCCO4)CC2)c1 -4.42%, Cc1ccc(NS(=O)(=O)c2ccc3c(c2)N(C)C(=O)CO3)cc1C 3.09%, Cc1ccc(NS(=O)(=O)c2cc3c(cc2F)NC(=O)CC3)cc1C 17.7%, O=C1c2ccccc2C(=O)N1C1CCCCC1 -1.77%, Cc1ccccc1OC1=NS(=O)(=O)c2ccccc21 2.65%, O=C1c2ccccc2C(=O)N1c1ccc(O)cc1 7.32%, Cc1ccc(Nc2c(-c3ccc(C)o3)nc3ccccn23)cc1 -25.5%, COc1ccccc1OC1=NS(=O)(=O)c2ccccc21 1.77%, Cc1ccc(NS(=O)(=O)c2cc3c(cc2C)OCC(=O)N3)cc1C 1.24%, Cc1cc(N2C(=O)c3ccccc3C2=O)no1 4.03%, N#Cc1cccc(NS(=O)(=O)c2ccc3c(c2)CCC(=O)N3)c1 -1.28%, Cc1ccc(NS(=O)(=O)c2ccc3c(c2)CCCC(=O)N3)cc1C 7.88%, Cc1ccc(NS(=O)(=O)c2ccc(Cl)cc2)cc1C 3.96%, Cc1ccc(NS(=O)(=O)c2cc3c(cc2Cl)CCC(=O)N3)cc1Cl 4.63%, CC(=O)Nc1ccc(S(=O)(=O)Nc2ccc(C)c(C)c2)cc1 3.42%, CC(=O)N1c2ccc(S(=O)(=O)Nc3ccc(C)c(C)c3)cc2CC1C (stereo not given) 1.97%, Cc1ccc(Nc2c(-c3ccc(C)s3)nc3cccc(C)n23)cc1 -21.1%, O=C1CCc2cc(S(=O)(=O)Nc3ccccn3)ccc2N1 -5.19%, Cc1ccc(Nc2c(-c3ccsc3)nc3cccc(C)n23)cc1 -5.94%, O=C1c2ccccc2C(=O)N1c1cccc2cccnc12 -3.81%, O=C1CCc2cc(S(=O)(=O)Nc3ccccc3F)ccc2N1 4.96%, Cc1ccc(NS(=O)(=O)c2ccc3c(c2)CC(=O)N3)cc1C 2.06%, Cc1ccccc1NS(=O)(=O)c1ccc2c(c1)CCC(=O)N2 4.43%, Cc1ccc(Cl)cc1NS(=O)(=O)c1cc2c(cc1Cl)CCC(=O)N2 4.27%, Cc1ccc(NS(=O)(=O)c2ccc3c(c2)CCC(=O)N3)cc1F 0.152%, O=C1c2ccccc2C(=O)N1c1cnc2ccccc2c1 -5.54%, Cc1c(Cl)cccc1NS(=O)(=O)c1cc2c(cc1Cl)CCC(=O)N2 2.07%, O=C1CCc2cc(S(=O)(=O)NCc3ccccc3)ccc2N1 3.91%, Cc1cc(NS(=O)(=O)c2ccc3c(c2)CCC(=O)N3)ccc1Cl -2.64%, Cc1ccc(N[S+](=O)([O-])c2cc3c(cc2CCc2ccccc2)NC(=O)CO3)cc1C 3.8%

outcome, inactive:
Cc1cc2c(s1)c1cnn(Cc3ccccc3F)c(=O)c1n2C
